Measurements taken from PubChem BioAssay (NCI).
The panel holds about 83,000 compounds, 20% with a hit somewhere; the sample as a whole holds those more often.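 Interpretation: 100, growth as untreated; towards 0, rising growth inhibition; 0, no net growth; 0 to -100, cell death. Compounds scoring below 10 were considered active.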 Activity calls are given as the source filed them.

Tests used:
Test in all cases: NCI-60 one-dose screen, 48 h (100 = growth as untreated, 0 = no growth, -100 = all killed)
SR leukemia = tested on: SR leukemia
RPMI-8226 leukemia = tested on: RPMI-8226 leukemia
OVCAR-8 ovarian = tested on: OVCAR-8 ovarian
OVCAR-5 ovarian = tested on: OVCAR-5 ovarian
OVCAR-4 ovarian = tested on: OVCAR-4 ovarian
OVCAR-3 ovarian = tested on: OVCAR-3 ovarian
HS 578T breast = tested on: HS 578T breast
NCI/ADR-RES ovarian = tested on: NCI/ADR-RES ovarian
T-47D breast = tested on: T-47D breast
BT-549 breast = tested on: BT-549 breast
MDA-MB-435 melanoma = tested on: MDA-MB-435 melanoma
SW-620 colon = tested on: SW-620 colon
MCF7 breast = tested on: MCF7 breast
HCT-116 colon = tested on: HCT-116 colon
HCC-2998 colon = tested on: HCC-2998 colon
SK-OV-3 ovarian = tested on: SK-OV-3 ovarian
IGROV1 ovarian = tested on: IGROV1 ovarian
KM12 colon = conditions: 10 µM unless noted

Measured: growth

CC(=O)/C=C/c1ccc(N(CCO)Cc2ccc(C(C)(C)C)cc2)cc1
inactive: SR leukemia; 10 µM 83% | RPMI-8226 leukemia; 10 µM 84.7% | OVCAR-8 ovarian; 10 µM 80.7% | OVCAR-5 ovarian; 10 µM 78.2% | OVCAR-4 ovarian; 10 µM 65.7% | OVCAR-3 ovarian; 10 µM 84.4% | HS 578T breast; 10 µM 65% | NCI/ADR-RES ovarian; 10 µM 67% | T-47D breast; 10 µM 60.2% | BT-549 breast; 10 µM 79% | MDA-MB-435 melanoma; 10 µM 80.7% | SW-620 colon; 10 µM 83.9% | MCF7 breast; 10 µM 62.9% | HCT-116 colon; 10 µM 67.2% | HCC-2998 colon; 10 µM 86.7%
active: SR leukemia; 100 µM -62.1% | RPMI-8226 leukemia; 100 µM -34.9% | OVCAR-8 ovarian; 100 µM -81.1% | OVCAR-5 ovarian; 100 µM -98.5% | OVCAR-4 ovarian; 100 µM -89.2% | OVCAR-3 ovarian; 100 µM -95% | HS 578T breast; 100 µM -52.9% | NCI/ADR-RES ovarian; 100 µM -88.3% | T-47D breast; 100 µM -83.2% | BT-549 breast; 100 µM -88.9% | MDA-MB-435 melanoma; 100 µM -94.4% | SW-620 colon; 100 µM -91.8% | MCF7 breast; 100 µM -55.4% | HCT-116 colon; 100 µM -98.1% | HCC-2998 colon; 100 µM -89.2%

COc1ccc(Nc2ncnc3ccc(-c4cncc(NS(C)(=O)=O)c4)cc23)cc1Cl
inactive: SR leukemia; 10 µM unless noted 11.2% | RPMI-8226 leukemia; 10 µM unless noted 24.9% | OVCAR-8 ovarian; 10 µM unless noted 46.2% | OVCAR-5 ovarian; 10 µM unless noted 45.1% | OVCAR-4 ovarian; 10 µM unless noted 57.5% | SK-OV-3 ovarian; 10 µM unless noted 21.6% | OVCAR-3 ovarian; 10 µM unless noted 15.2% | NCI/ADR-RES ovarian; 10 µM unless noted 86% | BT-549 breast; 10 µM unless noted 24.5% | MDA-MB-435 melanoma; 10 µM unless noted 49.1% | SW-620 colon; 10 µM unless noted 37.7% | MCF7 breast; 10 µM unless noted 15% | HCT-116 colon; 10 µM unless noted 19.1% | HCC-2998 colon; 10 µM unless noted 49.3%
active: IGROV1 ovarian; 10 µM unless noted 3.39% | HS 578T breast; 10 µM unless noted -3.14% | T-47D breast; 10 µM unless noted -13.6%

Nc1ccc(-c2ccc(N)c(Br)c2)cc1Br
active: MDA-MB-435 melanoma; 10 µM unless noted 1.83%
inactive: SR leukemia; 10 µM unless noted 20.7% | RPMI-8226 leukemia; 10 µM unless noted 29% | OVCAR-8 ovarian; 10 µM unless noted 59.2% | OVCAR-5 ovarian; 10 µM unless noted 63% | OVCAR-4 ovarian; 10 µM unless noted 75.5% | SK-OV-3 ovarian; 10 µM unless noted 64.4% | IGROV1 ovarian; 10 µM unless noted 47% | OVCAR-3 ovarian; 10 µM unless noted 51.4% | HS 578T breast; 10 µM unless noted 79.5% | NCI/ADR-RES ovarian; 10 µM unless noted 29.2% | T-47D breast; 10 µM unless noted 40.9% | BT-549 breast; 10 µM unless noted 34% | SW-620 colon; 10 µM unless noted 47% | MCF7 breast; 10 µM unless noted 17.9% | HCT-116 colon; 10 µM unless noted 23.6% | HCC-2998 colon; 10 µM unless noted 64.6% | KM12 colon 37.3%

C/C=C(\C)C(=O)N[C@H]1CC[C@]2(C)C3CC[C@@]4(C)C(CC[C@@H]4C(C)N(C)C)C3CCC2[C@H]1OC(C)=O (stereo partly specified)
inactive: OVCAR-8 ovarian; 10 µM unless noted 24.9% | OVCAR-5 ovarian; 10 µM unless noted 22% | NCI/ADR-RES ovarian; 10 µM unless noted 16.5%
active: SR leukemia; 10 µM unless noted 7.3% | RPMI-8226 leukemia; 10 µM unless noted -15.3% | OVCAR-4 ovarian; 10 µM unless noted -23.3% | SK-OV-3 ovarian; 10 µM unless noted -21.4% | IGROV1 ovarian; 10 µM unless noted 9.32% | OVCAR-3 ovarian; 10 µM unless noted -53.9% | HS 578T breast; 10 µM unless noted -39.9% | T-47D breast; 10 µM unless noted -43.5% | BT-549 breast; 10 µM unless noted -11% | MDA-MB-435 melanoma; 10 µM unless noted -56.8% | SW-620 colon; 10 µM unless noted -93% | MCF7 breast; 10 µM unless noted -27% | HCT-116 colon; 10 µM unless noted -83.3% | HCC-2998 colon; 10 µM unless noted -85.4%

COc1nc(=O)n(C2C=CC(=O)O2)cc1F (stereo unspecified)
active: SR leukemia; 10 µM unless noted -19.8%
inactive: RPMI-8226 leukemia; 10 µM unless noted 70.1% | OVCAR-8 ovarian; 10 µM unless noted 46% | OVCAR-5 ovarian; 10 µM unless noted 129% | OVCAR-4 ovarian; 10 µM unless noted 71.3% | SK-OV-3 ovarian; 10 µM unless noted 98.7% | IGROV1 ovarian; 10 µM unless noted 116% | OVCAR-3 ovarian; 10 µM unless noted 33.8% | HS 578T breast; 10 µM unless noted 94.4% | NCI/ADR-RES ovarian; 10 µM unless noted 111% | T-47D breast; 10 µM unless noted 41.7% | BT-549 breast; 10 µM unless noted 81.2% | MDA-MB-435 melanoma; 10 µM unless noted 79% | SW-620 colon; 10 µM unless noted 46.3% | MCF7 breast; 10 µM unless noted 31.9% | HCT-116 colon; 10 µM unless noted 34.3% | HCC-2998 colon; 10 µM unless noted 133%

COc1ccc(C(=O)/C=C/c2ccc(OCc3ccc(Cl)cc3)cc2)cc1OC
active: OVCAR-8 ovarian; 100 µM -8.35% | OVCAR-4 ovarian; 100 µM -4.25% | SK-OV-3 ovarian; 100 µM 7.5% | IGROV1 ovarian; 100 µM 4.98% | OVCAR-3 ovarian; 100 µM -45.2% | HS 578T breast; 100 µM -1.6% | NCI/ADR-RES ovarian; 100 µM 0.0169% | SW-620 colon; 100 µM 9.15% | MCF7 breast; 100 µM 9.31% | HCT-116 colon; 100 µM -25.8%
inactive: SR leukemia; 10 µM 78.2% | SR leukemia; 100 µM 43.8% | RPMI-8226 leukemia; 10 µM 88.5% | RPMI-8226 leukemia; 100 µM 55.8% | OVCAR-8 ovarian; 10 µM 92% | OVCAR-5 ovarian; 10 µM 103% | OVCAR-5 ovarian; 100 µM 135% | OVCAR-4 ovarian; 10 µM 86% | SK-OV-3 ovarian; 10 µM 120% | IGROV1 ovarian; 10 µM 105% | OVCAR-3 ovarian; 10 µM 104% | HS 578T breast; 10 µM 93.5% | NCI/ADR-RES ovarian; 10 µM 91.5% | T-47D breast; 10 µM 73.8% | T-47D breast; 100 µM 41.5% | BT-549 breast; 10 µM 115% | BT-549 breast; 100 µM 22% | MDA-MB-435 melanoma; 10 µM 90.7% | MDA-MB-435 melanoma; 100 µM 43.7% | SW-620 colon; 10 µM 103% | MCF7 breast; 10 µM 84.2% | HCT-116 colon; 10 µM 90.2% | HCC-2998 colon; 10 µM 101% | HCC-2998 colon; 100 µM 44%

COc1ccc(-c2cc3cnc4ccccc4c3oc2=O)cc1
inactive: SR leukemia; 10 µM unless noted 74.6% | RPMI-8226 leukemia; 10 µM unless noted 102% | OVCAR-8 ovarian; 10 µM unless noted 105% | OVCAR-5 ovarian; 10 µM unless noted 101% | OVCAR-4 ovarian; 10 µM unless noted 103% | SK-OV-3 ovarian; 10 µM unless noted 93.9% | IGROV1 ovarian; 10 µM unless noted 106% | OVCAR-3 ovarian; 10 µM unless noted 106% | HS 578T breast; 10 µM unless noted 100% | NCI/ADR-RES ovarian; 10 µM unless noted 102% | T-47D breast; 10 µM unless noted 87.1% | BT-549 breast; 10 µM unless noted 101% | MDA-MB-435 melanoma; 10 µM unless noted 98.6% | SW-620 colon; 10 µM unless noted 95.8% | MCF7 breast; 10 µM unless noted 86.9% | HCT-116 colon; 10 µM unless noted 93.3% | HCC-2998 colon; 10 µM unless noted 89.2% | KM12 colon 103%
